Bioassay records (PubChem BioAssay)
NPSR antag – neuropeptide S receptor (human) antagonism, cAMP. Q6W5P4. CHO-NPSR cells, cAMP TR-FRET, antagonist mode. Potency, µM (series often up to 38.3 µM), inactives show at the highest dose activity change, negative = inhibition, hits mostly inhibitors. 220,000 tested, 1% active. AID 1461; also: potency is read from the fitted curve at half-maximal effect; % is scaled to controls: 0 for no effect and ±100 for the full control effect; nearly all actives have a fitted effect of over 50% in size
PKM2 activator – increases activity of human pyruvate kinase M2 | purified PKM2, Kinase-Glo ATP luminescence, activation; response scale: 0% is enzyme alone, no compound | P14618 | AID 1631 | Potency, µM (titrated, usually from 57.5 µM), for inactives: at the top dose activation, usual class: activators | 260,000 tested, 0.34% active; also: potency is read from the fitted curve at half-maximal effect; % is scaled to controls: 0 for no effect and ±100 for the full control effect; nearly all actives have a fitted effect of over 55% in size
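Kinase-Glo luminescence reports ATP generated from ADP (0.1 mM) and PEP (0.5 mM) by purified hPK-M2 after 1 h at room temperature, pH 7.2 imidazole buffer; intermediate enzyme activity allows detecting inhibitors and activators.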
IL2 activator – activates IL-2 in a cell-based reporter assay; IL-2 activation reporter assay, cell-based qHTS; stimulated with anti-CD3/CD4/CD28 beads; in transgenic mouse T cells; activation, % (series mostly up to about 46 µM); 360,000 tested, 0.065% active; in the data active = activation above about 50%; inconclusive = mostly about 30% to 49%; also: 0% is about no effect
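Unstimulated transgenic mouse T cells preincubated 60 min with compound, then stimulated with anti-CD3/anti-CD4-coated beads plus anti-CD28 for 18 h at 37 degrees C. IL-2 response read as EGFP and DsRed fluorescence by plate cytometry.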
ClpP mod – qHTS Assay for Activators of ClpP; purified B. subtilis ClpP, FRET peptide cleavage, 20 min; AID 651965, 2013; Potency, µM (titrated, usually from 57.5 µM), for the others: at the top dose activity change, negative = active; 340,000 tested, 1.9% active; ATP-dependent Clp protease proteolytic subunit (Bacillus subtilis (strain 168)), P80244; active = well fitted falling curve with a large enough effect; inconclusive = small, poorly fitted or top-dose-only effect; inactive = no such curve, though single readings can be large or run the other way; also: potency is read from the fitted curve at half-maximal effect; the source files actives as falling curves though it sought activators and does not explain the sign; nearly all actives have a fitted effect of over 65% in size
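ClpP 10 microg/mL final, pH 8 Tris/KCl buffer with BSA, glycerol, Tween-20; compound pinned in; FRET-FV substrate; RT 20 min; Ex320/Em430; ΔFRET vs ADEP 5.8 microM, DMSO, no enzyme.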
Numbers without * were called inactive; ? = inconclusive; nt = no result given; [ ] = dose if it differs, or a comment. This is a sample that favours compounds with a hit; in the whole collection about 2% have one here. Unless noted, calls follow the shape of the dose curve; as a rule, active = well fitted curve in the direction sought with a large enough effect; inconclusive = small, poorly fitted or top-dose-only effect, or another doubt; inactive = no such curve, though single readings can be large; an effect the other way counts as inactive or inconclusive.

SMILES	NPSR antag	PKM2 activator	IL2 activator	ClpP mod
Cc1ccc2c(C)c(C(=O)NCc3ccc(S(N)(=O)=O)cc3)oc2c1	-3.3%	1.1%	1.1	nt
Cc1c(C(=O)C(=O)N2CCN(C)CC2)c2ccccc2n1C	8.3%	-1.5%	-0.3	12.6µM*
COc1ccc(COc2ccc3c(C)cc(=O)oc3c2)cc1	nt	1.4%[11.5 µM]	-0.6	4.8%
OC[C@@H]1CN(C2CCCC2)C[C@H](n2cnc3c(NC4CC4)ncnc32)O1	nt	nt	-0.4	0.2%
CCOC(=O)c1c(-c2ccc(F)cc2)csc1NC(=O)c1c(-c2ccccc2)noc1C	-39.3%	-0.5%	4.5	20µM*
CN(C(=O)COc1ccc(-c2nnco2)cc1)C1CCS(=O)(=O)C1 (stereo unspecified)	nt	nt	-1.1	-4.1%
O=C(CNC(=O)c1cnccc1C(F)(F)F)c1cccc(Cl)c1	-3.3%	8.0%	-2.9	nt
CCn1cc(C(=O)Nc2ccc(OC)c(S(=O)(=O)N3CCCCC3)c2)c(=O)c2ccc(C)nc21	9.1%	0.5%	-2.8	31.6µM*
CCn1c2c(c(=O)n3ncc(C(=O)Nc4cc(Cl)ccc4C)c13)CN(Cc1ccc(OC)cc1)CC2	nt	nt	nt	-8.7%
Oc1ccc2ccccc2c1/C=N/Nc1nnc(-c2ncc[nH]2)c2ccccc12	-21.6%[46.1 µM]	15.0%	55.8*	2.7%
CCSc1nc(-c2ccccc2)c(C#N)c(=O)[nH]1	17.9%[46.1 µM]	0.5%	-2.5	-3.3%
O=C(O)c1ccc2cccc(Cl)c2c1O	19.3%[46.1 µM]	-21.3%	-1.8	17.8µM*
COc1ccc(CNC(=O)c2ccc(-c3ccccc3)cc2)cc1OC	-17.8%	1.2%	0.9	-1.1%
CC(=O)N1CCc2cc(S(=O)(=O)NC(Cc3ccccc3)C(=O)Nc3ccc(Cl)cc3)ccc21 (stereo unspecified)	nt	nt	nt	-0.2%
CN1Cc2c(N3CCOCC3)nc3sc(C(=O)c4ccccc4)c(N)c3c2CC1(C)C	12.6µM*	-0.3%	-3.5	nt
Cc1cc(C)c(OCC(=O)Nc2cc(C(=O)O)cc(C(=O)O)c2)cc1C	25.8%	-1.5%	-1.7	-1.1%
COc1ccc(-c2c3c(=O)n(C)c(=O)n(C)c3cn2-c2cc(OC)ccc2OC)cc1	?	1.3%	-0.8	28.2µM*
Cc1ccc(N(NC(=O)C(O)(c2ccccc2)c2ccccc2)C(=O)CCl)cc1	2.51µM*	-7.7%	-3.0	4.8%
Cc1cccc(-n2c(=O)[nH]c3c(C(N)=O)nc(-c4ccccc4Cl)nc32)c1	?	-3.8%	-1.5	4.5%
CC1=CC(C)C2C(=O)N(c3ccccc3)NC(=O)C2C1 (stereo unspecified)	11.1%	-8.0%	-1.7	15.8µM*
COc1ccc(CCOC(=O)c2cccc(NC(C)=O)c2)cc1	nt	-12.3%	-1.5	0.6%
Cc1cccc(CSc2nn3c(=O)c(C)nnc3s2)c1	-4.9%[46.1 µM]	10µM*	-0.4	0.5%
CCOC(=O)c1sc(NC(=O)c2cccs2)cc1C	-20.3%[46.1 µM]	-7.6%	0.5	-8.3%
COc1ccccc1CNc1ccccc1F	-7.4%	3.7%	-2.4	nt
N#Cc1c(N)sc(=S)c2c1CCN(Cc1ccccc1)C2	-16.2%[46.1 µM]	1.0%	nt	nt
SMILES	NPSR antag	PKM2 activator	IL2 activator	ClpP mod
COC(=O)C1=C(C)NC(C)=C(C(=O)OC)C1C(=O)OCC(=O)c1ccc(F)cc1	4.5%	4.0%	-0.2	31.6µM*
O=C(O)Cc1cn(Cc2cccc(Cl)c2)c2ccccc12	-19.4%	21.2%	-0.7	-2.1%
COc1ccc(C2c3c(n(C)c4ccccc34)C(=O)N2CC(=O)Nc2ccccc2F)cc1 (stereo unspecified)	nt	nt	nt	-28.8%
CCCn1c(=NC(=O)c2cc3ccccc3o2)c(C(=O)OCC)cc2c(=O)n3ccccc3nc21	nt	nt	nt	-5.1%
CCCn1cc(S(=O)(=O)c2ccc(OC)cc2)c(=O)c2cc(F)c(N3CCCC(C)C3)cc21 (stereo unspecified)	nt	nt	nt	20µM*
CCOc1ccc(/C=C/C(=O)N2CCOCC2)cc1OC	nt	1.3%	-0.9	?
Nc1nonc1-n1nnc(C(=O)N/N=C/c2ccc3c(c2)OCO3)c1-c1ccccc1	nt	0.7%	0.8	nt
CC(C)(CO)N1CCN(C(=S)Nc2ccccc2)CC1	10.9%	-1.6%	3.0	2.1%
COc1ccc(CNC(=O)c2c(O)c3cc(OC)c(OC)cc3[nH]c2=O)cc1OC	nt	-3.1%	-1.1	7.94µM*
CC(=O)N(c1cccc(C)c1)C1SC(=O)N(c2ccccc2)C1=O (stereo unspecified)	-12.0%[46.1 µM]	0.398µM*	1.2	0.7%
Cc1ccc(NC(=O)NCc2ccccn2)cc1Cl	nt	0.1%	0.3	-0.2%
CCN1CCN(c2nc(-c3ccccc3)nc3ccccc23)CC1	12.0%	9.4%	0.1	-0.5%
CCN1CCCC1CNC(=O)c1cc2c(-c3cccc(OC)c3)nn(C)c2s1 (stereo unspecified)	4.4%[46.1 µM]	2.5%	0.4	31.6µM*
Cc1ccc2c(c1)CCCN2CC(=O)Nc1cccc(S(=O)(=O)N2CCCC2)c1	nt	nt	-0.3	-5.7%
Cc1cccc(NC(=O)CC2SC(=O)N(c3ccccc3)C2=O)c1 (stereo unspecified)	-0.3%[46.1 µM]	3.5%	-4.1	35.5µM*
Cc1[nH]n2c(=O)c3c(nc2c1-c1ccccc1)CCC3	-16.4%[46.1 µM]	-5.7%	0.4	31.6µM*
Nc1c(C(=O)NCc2ccc(F)cc2)c2nc3ccccc3nc2n1CCCN1CCOCC1	?	1.5%	-0.1	35.5µM*
COc1ccc(N2CCN(S(=O)(=O)CCNC(=O)c3ccc4c(c3)OCO4)CC2)cc1	nt	nt	0.4	-0.7%
CSc1nnc2n(C)c3c(c(=O)n12)C1(CCCC1)Cc1ccccc1-3	-10.4%[46.1 µM]	0.5%	-0.9	28.2µM*
CCNC(=O)c1c(O)c2ccccc2[nH]c1=O	3.9%[46.1 µM]	-0.1%	-2.1	25.1µM*
N#Cc1nc(-c2ccc(Cl)cc2)oc1NCc1cccc2c1OCO2	-13.4%[46.1 µM]	-2.2%	-0.8	11.2µM*
CCNc1nnc(-c2ccc(C)cc2)o1	-2.0%[46.1 µM]	-0.3%	1.3	20µM*
COc1ccc2oc(C(=O)OCC(=O)Nc3cc(S(=O)(=O)N4CCOCC4)ccc3C)c(C)c2c1	nt	nt	-0.3	nt
COC(=O)c1cc(C(=O)OC)n(Cc2ccc(F)cc2)c1C	24.4%	4.6%	-3.0	nt
O=C(O)Cn1cc(/C=c2/sc3nc4ccccc4n3c2=O)c2ccccc21	-14.2%	-0.4%	166.0*	nt
